Sfp inh: qHTS Assay for Inhibitors of Bacillus subtilis Sfp phosphopantetheinyl transferase (PPTase) | 4'-phosphopantetheinyl transferase ffp (Bacillus subtilis), Q9F4F7 | 310,000 compounds, 3.5% hits | Potency, µM, usual class: inhibitors | Biochemical Sfp PPTase activity, qHTS | AID 1490, 2009;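 further: the enzyme is Sfp with the accession as filed and its product quenches rhodamine fluorescence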
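With Hepes-Na pH 7.6 buffer containing 10 mM MgCl2, Sfp (15 nM) modified BHQ-2-YbbR (12.5 uM) using rhodamine-CoA (5 uM). Two reads 30 minutes apart at 525/598 nm yielded each well's rate.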
G9a inh: qHTS Assay for Inhibitors of Histone Lysine Methyltransferase G9a. Histone-lysine N-methyltransferase EHMT2 (Homo sapiens), Q96KQ7. G9a H3K9 monomethylation, AlphaScreen, 2 h. Potency, µM (top dose mostly 102 µM), hits mostly inhibitors. 350,000 compounds, 8.8% hits. AID 504332, 2011; further: nearly all actives have a fitted effect of over 75% in size
Target sequence (Q96KQ7 913-1193 limits assumed): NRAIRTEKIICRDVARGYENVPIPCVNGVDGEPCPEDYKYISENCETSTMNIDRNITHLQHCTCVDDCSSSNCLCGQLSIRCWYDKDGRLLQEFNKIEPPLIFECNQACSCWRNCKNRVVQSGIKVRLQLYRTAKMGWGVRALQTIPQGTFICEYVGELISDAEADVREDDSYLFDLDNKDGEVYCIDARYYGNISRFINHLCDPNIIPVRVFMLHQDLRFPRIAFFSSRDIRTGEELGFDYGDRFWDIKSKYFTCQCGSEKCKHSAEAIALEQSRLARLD
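Readings reflect AlphaScreen signal from monomethyl-H3K9 antibody detection. HMT at 20 nM; substrate b-H3K9 500 nM; cofactor SAM 20 uM; 2 h RT reaction; compounds tested as titrations in qHTS with 15 min preincubation.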
JMJD2E inh: qHTS Assay for Inhibitors of Human Jumonji Domain Containing 2E (JMJD2E) | Lysine-specific demethylase 4E (Homo sapiens), B2RXH2 | JMJD2E catalytic domain, FDH-coupled NADH fluorescence (FDH is formaldehyde dehydrogenase) | Potency, µM (top dose mostly 57.1 µM), hits mostly inhibitors | 230,000 compounds, 1.6% hits; active means well fitted inhibition curve with a large enough effect, not every such curve was filed as active; inconclusive means small, poorly fitted or top-dose-only effect, or another doubt; inactive means no such curve, though single readings can be large or run the other way; further: nearly all actives have a fitted effect of over 50% in size
Target sequence (B2RXH2 1-337 limits assumed): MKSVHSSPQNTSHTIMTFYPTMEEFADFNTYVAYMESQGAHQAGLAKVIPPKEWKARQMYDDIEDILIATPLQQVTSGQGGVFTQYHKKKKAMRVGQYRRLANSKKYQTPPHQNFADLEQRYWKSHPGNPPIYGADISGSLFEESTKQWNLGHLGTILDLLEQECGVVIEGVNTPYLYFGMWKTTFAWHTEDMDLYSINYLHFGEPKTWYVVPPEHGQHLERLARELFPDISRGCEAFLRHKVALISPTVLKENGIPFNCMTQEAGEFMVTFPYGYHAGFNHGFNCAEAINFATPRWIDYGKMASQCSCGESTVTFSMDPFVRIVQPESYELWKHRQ
ALDH1A1 block: qHTS Assay for Inhibitors of Aldehyde Dehydrogenase 1 (ALDH1A1) | Aldehyde dehydrogenase 1A1 (Homo sapiens), P00352 | Purified ALDH1A1, NADH fluorescence, propionaldehyde substrate | Potency, µM (titrated, usually from 75.3 µM), hits mostly inhibitors | 220,000 compounds, 7.3% hits; active means well fitted inhibition curve with a large enough effect, not every such curve was filed as active; inconclusive means small, poorly fitted or top-dose-only effect, or another doubt; inactive means no such curve, though single readings can be large or run the other way
miR-21 reporter: qHTS Assay for Modulators of miRNAs and/orActivators of miR-21; AID 2288, 2010; Potency, µM (series often up to 38.3 µM), hits mostly activators; 340,000 tested, under 10 active; HeLa miR-21 FLuc reporter, luciferase, 48 h;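 further: miR-21 action dims this reporter so a rising signal means less miR-21 action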
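HeLa miR-21-FLuc reporter line, endogenous miR-21; 2000 cells/well in DMEM/10% FBS; compound titration up to ~40uM final, 48 h, 37 degree Celsius; luciferase detection reagent, 15 min lysis, CCD luminescence.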
Lamin A splicing: qHTS Assay for Modulators of Lamin A Splicing. 200,000 compounds, 0.01% hits. HeLa LMNA splicing GFP/RFP minigene ratio, 48 h. Potency, µM (doses to about 46.1 µM), hits mostly inhibitors. AID 1487, 2009; active means well fitted inhibition curve with a large enough effect in the signal ratio, with a control signal flat, not every such curve was filed as active; inconclusive means small, poorly fitted or top-dose-only effect, or effect the other way, or a change in a side signal; the % refers to the signal ratio
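S3 HeLa cells stably expressing lamin A-EGFP splicing minigene plus DsRed2, 600 cells/well, 48 h compound exposure at 37C. Laser-scanning cytometry; analysed as GFP (500-530 nm)/RFP (575-640 nm) total intensity ratio; 0.5% DMSO vehicle.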
Hits are given with their value; . = inactive; ? = inconclusive; / = not tested or not shown; ! = a repeat was not active; [ ] = remark or other dose. In the library only some 13% were active in any assay of this set; here they are far more common. Unless noted, the call rests on the fitted dose curve; in most records, active means well fitted curve in the direction sought with a large enough effect; inconclusive means small, poorly fitted or top-dose-only effect, or another doubt; inactive means no such curve, though single readings can be large; an effect the other way counts as inactive or inconclusive.

SMILES	Sfp inh	G9a inh	JMJD2E inh	ALDH1A1 block	miR-21 reporter	Lamin A splicing
C=CCSc1nc2c(c(=O)[nH]1)C(c1ccccc1)C(C#N)=C(N)O2 (stereo unspecified)	.	.	.	/	.	/
O=C1CN(C(=O)NCCC(=O)NC2CCCCC2)c2ccccc2N1	.	.	/	/	.	/
CCn1c(C)c(CS(=O)(=O)c2ccccc2)[nH]c1=O	25µM	1µM	28µM	22µM	.	/
CCCn1c(CNc2ccccc2O)nc2ccccc21	?	?	14µM	13µM	.	.
Cc1c(NC=C(C#N)C#N)c(=O)n(-c2ccccc2)n1C	.	.[0.501 µM]	.	.	.	.
CCc1ccc(-c2cc(C)no2)cc1S(=O)(=O)Nc1cc(OC)c(OC)c(OC)c1	/	.	/	/	.	/
OC(CNCc1ccccc1)COc1ccccc1 (stereo unspecified)	/	.[2.33 µM]	/	/	/	/
CCc1ccc(NC(=O)C(=O)NCCc2sc(-c3ccc(C)cc3)nc2C)cc1	/	.	/	/	.	.
COc1cc(C2C3C(=O)N(Cc4ccccc4)C(=O)C3ON2c2ccccc2)cc(OC)c1O (stereo unspecified)	.	50µM	?	?	.	.
O=C(C1=C(O)C(=O)N(CCN2CCOCC2)C1c1cccnc1)c1cc2ccccc2o1 (stereo unspecified)	.	28.2µM	?	35.5µM	.	.
O=C(NCc1ccccc1)c1cccc(N2CCCS2(=O)=O)c1	/	.	/	/	.	/
O=C(O)c1ccc(N[C@H](c2ccccc2)c2ccc3cccnc3c2O)cc1	/	/	/	4µM	/	/
COc1cccc(/C=C2\C(=O)C(=O)c3ccccc32)c1	.	50µM	.	?	.	.
CC1(C)CC(=O)C(C(c2cccnc2)C2C(=O)CC(C)(C)CC2=O)C(=O)C1	.	50.1µM	.	.	.	.
O=[N+]([O-])c1cccc2ccc(/C=C/c3ccc(C(F)(F)F)cc3)nc12	?	35µM	.	.	.	?
COC(=O)[C@@]1(Cc2ccccc2)[C@H]2c3cc(C(=O)N4CCCC4)n(Cc4ccccc4)c3C[C@H]2CN1C(=O)c1ccccc1	.	/	.	.	/	/
CCN(CC)C(=S)SCC(=O)c1ccc(Br)cc1	.	.	.	8.9µM	.	?
COc1ccc(OC)c(C2=Nn3c(nnc3-c3cc(OC)ccc3OC)SC2)c1	.	/	/	/	/	/
O=C(COC(=O)c1cc(Br)ccc1O)NNC(=O)c1ccc([N+](=O)[O-])cc1	/	45µM	/	/	/	/
C=CCOCCN(CC)CC	.	.	.	.	.	/
Cc1c(O)nc(SCC(=O)Nc2cccc(C(F)(F)F)c2)n(-c2ccccc2)c1=O	.	45µM	/	/	.	/
COc1cccc(C(C2C(=O)CC(C)(C)CC2=O)C2C(=O)CC(C)(C)CC2=O)c1	.	79.4µM	/	/	.	/
CN(C)c1ccc(/C=[N+](\[O-])C2SC(=S)N(C)C2(C)C)cc1 (stereo unspecified)	.	.	?	0.45µM	.	.
O=C1C(Nc2ccccc2)=C(N2CCCCC2)C(=O)c2ccccc21	.	.[0.501 µM]	.	20µM	.	?
CCOc1ccc(C2c3c(oc4ccc(C)cc4c3=O)C(=O)N2CCCN2CCOCC2)cc1 (stereo unspecified)	/	.	/	/	.	.
SMILES	Sfp inh	G9a inh	JMJD2E inh	ALDH1A1 block	miR-21 reporter	Lamin A splicing
CCOC(=O)c1c(C)oc2nc(C)nc(N3CCN(c4cccc(C(F)(F)F)c4)CC3)c12	/	?	/	/	.	?
COc1ccccc1OS(=O)(=O)c1ccc(NC(C)=O)cc1	.	.	.	?	.	?
O=C(c1cnccn1)N1CCC2(CCCN(c3ccccn3)C2)CC1	.	.[12.7 µM]	/	.	/	/
O=C(NCCOC12CC3CC(CC(C3)C1)C2)c1cccc(Br)c1	.	.	.	7.1µM	.	.
CN(Cc1ncc[nH]1)Cc1cn(-c2ccccc2)nc1-c1ccc2c(c1)OCO2	.	?	?	/	.	/
COc1cc(/C=C/C(=O)c2ccc(NS(=O)(=O)c3ccc(C)cc3)cc2)cc(OC)c1O	.	40µM	?	22µM	?	?
O=C(O)CSc1nnc(NC(=O)CN2CCOCC2)s1	.	?	/	/	.	/
O=C(c1ccc2nc(N3CCOCC3)sc2c1)N1CCCC1	.	?	.	.	.	.
O=C(CCn1cccn1)Nc1ccc2c(c1)OCCO2	.	.	/	/	.	/
O=C(CSC1=Nc2ccccc2N=C(c2ccc(F)cc2)C1)NCc1ccccc1	/	.	/	/	.	.
CC(=O)NCCNc1ccnc(-c2ccccc2C(F)(F)F)n1	.	.[0.501 µM]	/	?	/	.
CCC(C)CCCCC(=O)NC(CCN)C(=O)NC(C(=O)NC(CCN)C(=O)NC1CCNC(=O)C(C(C)O)NC(=O)C(CCN)NC(=O)C(CCN)NC(=O)C(CC(C)C)NC(=O)C(Cc2ccccc2)NC(=O)C(CCN)NC1=O)C(C)O (stereo unspecified)	28µM	.[2.33 µM]	.	.	/	?
CC1=NN(c2ccc(C(=O)O)cc2)C(=O)/C1=C/c1ccc(-c2ccccc2F)o1	.	7.9µM	/	/	.	/
O=C1C([N+](=O)[O-])=C(O)c2cccc3cccc1c23	8.9µM	1.3µM	/	/	.	/
Cc1nc2cc(C(=O)O)ccc2n1-c1ccc(C(C)C)cc1	/	16µM	/	/	.	/
O=C(NCCN1C(=O)S/C(=C\c2cccnc2)C1=O)c1ccc([N+](=O)[O-])s1	/	14µM	/	/	/	/
CC(=O)NC12CC3CC(C1)CC(C(=O)N1CCN(S(=O)(=O)c4ccc(C(C)C)cc4)CC1)(C3)C2	/	.	/	/	/	/
CC(C)(C)C1CCC(=NNC(=S)NCc2ccccc2)CC1 (stereo unspecified)	.	8.9µM	.	?	.	?
CC1=C(C(=O)Nc2ccccn2)C(c2ccccc2Cl)NC(=S)N1 (stereo unspecified)	.	.	.	2.5µM	.	/
O=C(c1ccccc1Oc1ccc([N+](=O)[O-])cc1)N1CCOCC1	.	.	/	/	.	/
O=C(NCCc1ccccc1)C1CCN(C(=O)c2sccc2-n2cccc2)CC1	.	.	.	4µM	.	.
CC(C)(C)C1CCC(=NNC(=O)C(=O)NCc2cccnc2)CC1 (stereo unspecified)	.	?	.	.	.	.
O=S(=O)(c1ccc(-n2cnnn2)cc1)N1CCN(c2cccc(C(F)(F)F)c2)CC1	/	.	/	/	.	/
Cc1noc(NC(=O)c2ccccc2Cl)c1C#N	.	.	.	.	.	.
CC(=O)Nc1ccn(C2CC3OCC(NC(=O)C(Cc4ccccc4)NC(=O)OC(C)(C)C)C3O2)c(=O)n1 (stereo unspecified)	.	/	/	/	/	/
